Compound activity as filed in PubChem.
The list is not random: actives were taken first. Their share in the collection is about 1.8%.
Fam108B counter: mouse Fam108B serine hydrolase inhibitors, primary screen, counter-screen for RBBP9 inhibitor project, biochemical, fluorescence polarization | recombinant Fam108B, FP-Rh probe fluorescence polarization | inhibition, % at 9.51 µM | hit rate 0.33% among 300,000;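 active = inhibition above the screen mean inhibition plus 3 SD, computed separately per campaign, cut at about 18% in these data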;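 also: inhibitors lower polarization as less probe binds the enzyme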
GSTO1 counter: inhibitors of recombinant GSTO1, primary screen, counter-screen for RBBP9 inhibitor project, biochemical, fluorescence polarization. Glutathione S-transferase omega-1 (Homo sapiens), P78417. inhibition, % at 5.96 µM. hit rate 1.1% among 300,000. activity-based probe fluorescence polarization;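 active = inhibition above the campaign mean inhibition plus 3 SD, cut at about 35% in these data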;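 also: 0% = GSTO1-1 with DMSO and 100% = wells lacking GSTO1-1 enzyme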
Target sequence (P78417 whole entry, looked up): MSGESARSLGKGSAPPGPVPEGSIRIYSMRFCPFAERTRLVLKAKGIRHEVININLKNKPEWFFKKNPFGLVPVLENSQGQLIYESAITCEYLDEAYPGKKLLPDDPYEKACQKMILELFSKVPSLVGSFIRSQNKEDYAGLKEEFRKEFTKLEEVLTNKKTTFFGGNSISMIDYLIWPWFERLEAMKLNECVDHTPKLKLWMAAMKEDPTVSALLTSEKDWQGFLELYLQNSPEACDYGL
PME-1 inh: PME-1 inhibitors via competitive probe labeling, primary screen, biochemical, fluorescence polarization, FP-Rh probe, HTS. hit rate 0.53% among 320,000. AID 2130, 2009. recombinant PME-1. inhibition, % at 5.9 µM. Protein phosphatase methylesterase 1 (Homo sapiens), Q9Y570;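 active = inhibition above the campaign mean of all compounds plus 3 SD, cut at about 26% in these data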;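 also: competitive labeling of PME-1 active site by serine hydrolase directed probe; 0% = PME-1 with DMSO and 100% = wells lacking PME-1 enzyme; inhibitors block probe labeling so polarization falls and inhibition rises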
PAD4 FP inh: human PAD4 inhibitors, primary screen, biochemical, fluorescence polarization, 1536-well format | Protein-arginine deiminase type-4 (Homo sapiens), Q9UM07 | recombinant PAD4, RCA probe fluorescence polarization | inhibition, % at 6.36 µM | hit rate 0.41% among 330,000;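 active = percent inhibition above a cutoff equal to the mean of all tested compounds plus 3 SD, cut at about 15% in these data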;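 also: 0% = PAD4 with RCA probe and DMSO and 100% = probe without PAD4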
LYPLA2 counter: LYPLA2 inhibitors, primary screen, counter-screen for PME1 inhibitor project, biochemical, fluorescence polarization, FP-Rh probe ABPP; Acyl-protein thioesterase 2 (Homo sapiens), O95372; recombinant LYPLA2; inhibition, % at 5.9 µM; hit rate 0.38% among 320,000; AID 2177, 2009;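 active = inhibition above the screen-wide mean plus 3 SD, limit set per campaign, cut at about 26% in these data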;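 also: 0% = LYPLA2 with DMSO and 100% = wells lacking LYPLA2 enzyme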
LYPLA1 inh: LYPLA1 inhibitors, primary screen, counter-screen for PME1 inhibitor project, biochemical, fluorescence polarization, FP-Rh probe ABPP. Acyl-protein thioesterase 1 (Homo sapiens), O75608. recombinant LYPLA1. inhibition, % at 5.9 µM. hit rate 0.16% among 320,000;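 active = inhibition above the mean of all tested compounds plus 3 SD, set per campaign, cut at about 14% in these data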;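 also: inhibitors block serine hydrolase probe labeling of LYPLA1 so polarization falls; 0% = enzyme with DMSO and 100% = wells lacking LYPLA1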
Target sequence (O75608 whole entry, looked up): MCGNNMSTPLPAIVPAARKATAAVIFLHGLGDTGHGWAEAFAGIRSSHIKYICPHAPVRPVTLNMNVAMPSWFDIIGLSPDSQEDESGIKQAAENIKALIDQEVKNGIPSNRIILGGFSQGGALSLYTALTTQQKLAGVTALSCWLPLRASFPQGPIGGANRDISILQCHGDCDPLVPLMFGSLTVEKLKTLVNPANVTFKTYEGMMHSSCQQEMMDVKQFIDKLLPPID
Fam108b inh conf: mouse Fam108b serine hydrolase inhibitors, confirmation, counter-screen for RBBP9 inhibitor project, biochemical, fluorescence polarization, triplicate; shares compounds with Fam108B counter; recombinant Fam108b, FP-Rh probe fluorescence polarization; inhibition, % at 9.51 µM; hit rate 44% among 930; AID 1978, 2009;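 active = inhibition above a limit from the primary screen, the mean over all compounds plus 3 SD, cut at about 19% in these data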;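 also: 0% = median of active Fam108b wells and 100% = catalytically dead S170A mutant; inhibitors free the probe so polarization falls as inhibition rises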
Fam108b ABPP HTS: inhibition of mouse Fam108b by HTS hits, late-stage follow-up, biochemical, gel-based ABPP, soluble recombinant form. shares compounds with Fam108B counter. fluorophosphonate probe. inhibition, % at 20 µM. hit rate 44% among 260. AID 588649, 2011; in the data active = inhibition above about 40%
Starred values were filed as active, the others as inactive; nt = not tested or not shown.

SMILES	Fam108B counter	GSTO1 counter	PME-1 inh	PAD4 FP inh	LYPLA2 counter	LYPLA1 inh	Fam108b inh conf	others
O=C(Nc1cccc(Br)c1)c1ccc2c(c1)SC1=NS(=O)(=O)CCN12	nt	nt	-4	-2	-4	-9	nt
CCNC(=O)N1c2ccc(OCC)cc2C(C)=CC1(C)C	-1	18	2	-7	4	2	nt
NC(=S)N/N=C/c1coc2c(ccc3ccccc32)c1=O	-36	13	-19	-7	-4	-6	nt
CCc1ccc(S(=O)(=O)N=C2C=C(Sc3ncn[nH]3)C(=O)c3ccccc32)cc1	nt	nt	nt	nt	nt	nt	nt	Fam108b ABPP HTS=60*
Cc1[nH]c2ccccc2c1C=NNC(=O)c1cccc(S(=O)(=O)Nc2cccc(C(F)(F)F)c2)c1	nt	nt	nt	nt	nt	nt	nt	Fam108b ABPP HTS=95*
CC(C)(C)CNC(=O)c1cccc2c1C(=O)c1ccc(-c3cc4ccccc4o3)cc1S2(=O)=O	nt	nt	nt	3	nt	nt	nt
CC1CCCCN1S(=O)(=O)c1ccc(C(=O)Nc2ccccc2-c2nc3ccccc3[nH]2)cc1 (centres undefined)	32*	-12	28*	-3	8	-6	72*
Cc1cc(C(=O)N2CCCC(N3CCN(c4cccc(C(F)(F)F)c4)CC3)C2)nn1C (centres undefined)	3	1	-3	1	13	5	nt
O=C(Nc1ccc(-c2csc(Nc3ccccc3)n2)cc1)c1cc([N+](=O)[O-])cc(C(F)(F)F)c1	64*	-11	1	2	-8	-11	87*	Fam108b ABPP HTS=100*
CCOC(=O)C1CCCN(C(=O)Cn2nc(C)n3nc(-c4ccccc4)cc3c2=O)C1 (centres undefined)	-3	1	2	1	1	0	nt
O=C(Oc1cc(=O)oc2c1c(=O)n1c3c(cccc23)CC1)c1ccc(F)cc1	3	15	2	1	3	0	nt
CCCn1nc([N+](=O)[O-])c(C(C#N)c2nc3ccccc3o2)c(Cl)c1=O (centres undefined)	29*	-14	27*	8	18	7	14
COc1ccc(C=NNC(=O)c2ccc(O)cc2)cc1CN1CCCc2ccccc21	nt	nt	nt	nt	nt	nt	nt	Fam108b ABPP HTS=90*
CCCC#CCN1CCN(C23CC4CC(CC(C4)C2)C3)CC1	18*	1	4	0	3	1	0
CC1CC(C(=O)Nc2ccccc2)C(=O)O1 (centres undefined)	-2	-4	-2	1	3	-1	nt
COc1cc(/C=C2/C(=O)NN(c3cccc(C)c3)C2=O)cc([N+](=O)[O-])c1O	83*	8	6	-1	4	4	6
Cc1cccc(N=Cc2nc(-c3ccccc3Br)oc2O)n1	nt	nt	nt	nt	nt	nt	nt	Fam108b ABPP HTS=50*
CCN(CC)c1ccc(/C=N/NC(=O)Nc2ccccc2)cc1	6	12	12	0	1	0	nt
Cc1cccc(Nc2nc(-c3ccc(O)cc3O)cs2)n1	21*	1	21	0	-1	-7	11
CC(=O)N[C@@H](Cc1c[nH]c2ccccc12)C(=O)NC1CCCc2ccccc21 (some centres undefined)	13	4	2	1	3	2	nt
CC12CCC(=O)N1C(C(=O)Nc1ccccc1F)CS2 (centres undefined)	3	11	3	6	2	4	nt
COc1cc(/C=N/NC(=O)c2ccc(CN3C(=O)c4cccc5cccc3c45)cc2)cc(OC)c1O	31*	-16	17	-2	-7	-10	22*
